Results on 93 molecules are retold here after PubChem BioAssay AID485347 (National Center for Advancing Translational Sciences (NCATS), 2010).

SMILES strings stand for the structures. In all, about 340,000 compounds went through this assay and about 1,200 (0.35%) were called active. Only a selection was taken, and actives are over-represented in it overall. A number with no mark means an inactive call.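 The calls were made as follows: active = potentiation over 3 SD above the plate norm (cut at about 30% in these data); inactive = the rest.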

Sequence of D(2) dopamine receptor (Homo sapiens) (P14416 whole entry, looked up): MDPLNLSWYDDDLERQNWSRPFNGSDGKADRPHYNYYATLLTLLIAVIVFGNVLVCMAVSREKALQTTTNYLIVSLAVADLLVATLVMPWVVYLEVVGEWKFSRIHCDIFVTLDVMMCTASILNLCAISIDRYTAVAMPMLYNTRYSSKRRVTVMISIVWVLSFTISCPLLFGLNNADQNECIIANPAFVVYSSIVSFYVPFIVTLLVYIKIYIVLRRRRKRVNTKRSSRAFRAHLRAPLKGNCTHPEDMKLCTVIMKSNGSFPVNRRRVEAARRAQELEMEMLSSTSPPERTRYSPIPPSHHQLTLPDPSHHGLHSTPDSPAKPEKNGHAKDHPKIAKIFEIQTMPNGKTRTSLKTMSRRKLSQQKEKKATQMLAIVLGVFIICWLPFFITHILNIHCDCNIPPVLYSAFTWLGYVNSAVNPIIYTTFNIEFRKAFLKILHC

This assay has as its target D(2) dopamine receptor (Homo sapiens) (UniProt P14416). The experiment in a line: HTS Assay for Positive Allosteric Modulators of the Human D2 Dopamine Receptor: Primary Screen for Potentiators. Also: 0% is about no effect. The following applies: HEK293 T-REx D2, calcium flux, EC20 dopamine potentiation; at 10 µM; active compounds read high. The source says:
NIH Chemical Genomics Center [NCGC] NIH Molecular Libraries Probe Centers Network [MLPCN] MLPCN Grant: NS064831-01 Assay Submitter (PI): David Sibley Dopamine receptors (DARs) are involved in the etiology and/or therapy of a number of neuropsychiatric and endocrine disorders. For instance, all receptor-based antiparkinsonian drugs work via stimulating the D2 DAR subtype whereas all FDA-approved antipsychotic agents are antagonists of this receptor. […] There are three different types of allosteric modulators that we are seeking, two of which will stimulate or augment receptor signaling, allosteric agonists and potentiators, while the third, allosteric antagonists, will attenuate receptor signaling. The present primary screening assay measures compound potentiation of an EC20 dopamine response by tracking calcium flux in a […], inducible Hek293 Trex D2 cell line.
Freshly passaged cells are plated in 1536 well black, clear bottom plates at a density of 4000 cells/well in 3 ul of complete media containing 1x tetracycline inducer. After an overnight incubation at 30 C in 5% CO2, cells are loaded with 2 ul of the no wash Calcium Assay Kit (ABD Bioquest) and incubated at room temperature for 30 to 90 minutes. A 10 cycle (1 second/cycle) baseline measurement is taken and then the FDSS online 1536 pintool delivers 23 nl of compound library (as well as dopamine controls) to the plate. The plate is measured for kinetically at 1 cycle/sec for 180 seconds and is considered to be the agonist portion of the assay (eg, compounds which activate a positive calcium response during this portion are flagged as potential agonists). Following the 180 second read, 1 ul of an EC20 of dopamine is delivered by an onboard pipette head. Measurements are taken kinetically for an additional 180 seconds.
(In general: Calcium assays in cells follow changes in intracellular calcium, usually with a dye or a luminescent sensor.)
With `C=CCn1c(-c2ccc(Cl)cc2)ccc(C#N)c1=O`, the potentiation was 40.5% (active).
The figure for `Cc1ccc(NC(=O)CSc2nnc3[nH]c(=O)cc(C)n23)cc1Cl` is -5%; for `CCOC(=O)c1c(C)[nH]c(C)c1S(=O)(=O)N1CCC(C(=O)Nc2ccc(C)c(Cl)c2)CC1` it is 1.42%.
As for `Cc1nnc(NCc2ccccc2)c2c1nnn2Cc1ccc(F)cc1`, the potentiation is -11.5%.
With `Cc1cc(O)c(C(c2ccccc2)N2CCN(c3ccccc3F)CC2)c(=O)n1Cc1ccco1` (stereo not drawn), the potentiation was -21.6%.
Next, `COc1cc(Cl)c(C)cc1NC(=O)CN1CCCCCC1`: -1.62%; `FC(F)Oc1ccccc1C1CC(c2ccc(Br)s2)Nc2ncnn21` (stereo not drawn): 31.8% (active); `COC(=O)c1cnc(N2CCN(c3ccccc3OC)CC2)c2ccccc12`: 3.09%.
With `COc1ccccc1NC(=O)CSC1=Nc2ccccc2C2=NC(CC(=O)NCc3cccs3)C(=O)N12` (stereo not drawn), the potentiation was -7.55%.
Next, `CCOC(=O)c1ccc(NC(=S)N2CCCC2)cc1`: 8.15%; `COc1ccc(C(C)=O)cc1CSc1nc2nc(C)cc(C)n2n1`: 34.5% (active); `O=C(Nc1ccc(-c2nnc(-c3ccccc3)o2)cc1)C1CCCO1` (stereo not drawn): 15.5%.
In the case of `Cc1cccc(N2CCN(S(=O)(=O)c3ccc4[nH]c5c(c4c3)CCCCC5)CC2)c1C`, the potentiation was 2.56%.
With `Cn1c(=O)[nH]c(=O)c2c1nc(NCCc1ccccc1)n2Cc1ccc(F)cc1`, the potentiation is -10.3%.
The figure for `CC(C)(C)NS(=O)(=O)c1ccc(NC(=O)NC2CCCCC2)cc1` is 38% (active); for `COc1ccc(-c2nc(S(=O)(=O)c3ccccc3)c(N3CCCCC3)o2)cc1` it is -5.46%; for `CC(=O)NS(=O)(=O)c1ccccc1` it is 10.6%.
In the case of `CN(c1ccc(C(=O)NCCC2=CCCCC2)cc1)S(C)(=O)=O`, the potentiation was -10.3%.
Regarding `COc1cccc(C(c2c(O)cc(C)n(Cc3ccco3)c2=O)N2CCN(c3ccccc3)CC2)c1` (stereo not drawn), the potentiation was -2.97%.
Next, `Cc1ccc(SCC2=NNC(=O)C2)cc1`: 31.9% (active); `CC(=O)Nc1ccc(S(=O)(=O)Nc2cccc(NC(=O)C(C)(C)C)c2)cc1`: 0.479%; `Cc1ccc(SCc2cc(=O)[nH]c(N3CCCCC3)n2)cc1`: -9.08%.
Next, `Cc1ccc(O)c(NC(=O)CCS(=O)(=O)c2nc(-c3ccc4c(c3)OCO4)cc(C(F)(F)F)n2)c1`: 5.96%; `CCOC(=O)N1CCC(NC(=O)c2cnn(-c3cccc(C)c3)c2C2CCN(C(=O)OC(C)(C)C)CC2)CC1`: -9.08%; `COc1cccc(NC(=O)C2C(c3ccccc3)C2(Cl)Cl)c1` (stereo not drawn): -7.1%.
The figure for `Cc1ccc(S(=O)(=O)NCCC(=O)Nc2cccc(S(N)(=O)=O)c2)cc1C` is -4.48%.
Turning to `Nc1nc(NCCCN2CCOCC2)nc(Nc2ccccc2)c1[N+](=O)[O-]`, the potentiation was -1.17%.
Next, `Cc1cn(C)c(CC(=O)NCc2ccccc2)c1C(=O)O`: 5.5%; `COc1cccc(Cn2c(SCc3ccc(C(=O)N4CCCCC4)cc3)nc3ccncc32)c1`: 0.981%; `CCOC(=O)N1CCC(c2cc(=O)n(-c3ccccc3)[nH]2)CC1`: 49.5% (active).
Next, `CCN(c1ccccc1)S(=O)(=O)c1cc(C(=O)NCc2ccccn2)ccc1C`: -2.26%.
Turning to `CC12CCC(C(=O)N(NC(=O)c3ccccc3O)C1=O)C2(C)C` (stereo not drawn), the potentiation was 13.8%.
As to `Nc1nc(NCC2CCCO2)nc(Nc2ccccc2F)c1[N+](=O)[O-]` (stereo not drawn), the potentiation is 31.9% (active).
As for `CCC(C)n1[nH]c(=O)cc1N` (stereo not drawn), the potentiation was 2.87%.
The figure for `Cc1ccc(NC(=O)Cc2ccc(NC(=O)N3CCCCc4ccccc43)cc2)cc1` is -2.54%; for `Cc1cccc(C(CC(=O)NCC2(c3ccccc3)CCCC2)c2ccccc2)c1O` (stereo not drawn) it is 8.89%.
Consider `CCCCNC(=O)c1cc(-c2ccc(Cl)c(Cl)c2)on1`, for which the potentiation was -3.44%.
Turning to `C=CCn1cc(-c2cccc(C(F)(F)F)c2)cc(C#N)c1=O`, the potentiation is -3%.
Take `Cc1c(C)c2ccc(OCC(=O)N3CCN(c4cccc(Cl)c4)CC3)cc2oc1=O`: the potentiation was -6.58%.
`Cc1cccc(Cn2c(=O)n(CCC(=O)NCCc3ccc(Cl)cc3)c(=O)c3sccc32)c1`: the potentiation was 13%.
Next, `COc1ccccc1NC(=O)c1oc2ccccc2c1NC(=O)C(C)C`: -4.17%.
Next, `COc1cccc(CNC(=O)c2ccc3c(Cl)c4c(nc3c2)CCCC4)c1`: -3.62%; `O=C(COC(=O)c1ccc(NS(=O)(=O)c2cccs2)cc1O)Nc1ccc(F)cc1`: 35.7% (active); `CCOc1ccccc1C1CC(c2ccccc2)Nc2nc(N)nn21` (stereo not drawn): 14.5%.
Next, `CC1CC(C)CN(CCCNC(=O)c2csc3c2CCCCC3)C1` (stereo not drawn): 30.4% (active); `COC(=O)COc1ccc(S(=O)(=O)N2CCOCC2)cc1`: -3.49%.
On to `COc1ccccc1N1CCN(c2ncnc3sc(C)c(-c4ccccc4)c23)CC1`, for which the potentiation is 37.8% (active).
With `COc1cc(CNC(=O)c2cc3n(n2)CCCN(Cc2cccc(F)c2)C3=O)cc(OC)c1OC`, the potentiation was 7.44%.
Next, `CC(=O)Nc1cccc(C(=O)OCC(=O)Nc2nnc(-c3ccccc3)o2)c1`: 4.87%.
The figure for `CCN(CC(=O)Nc1ccccc1OC)C(=O)Cn1cnc2ccccc2c1=O` is 11.8%; for `CCc1ccc(CNC(=O)c2ccc(CS(=O)c3ccc(Br)cc3)o2)cc1` (stereo not drawn) it is 3.07%; for `CCOc1ccc(CCNC(=O)c2csc3c2CCCCC3)cc1` it is -0.665%.
Next, `Nc1nonc1-n1nnc(C(=O)N/N=C/C2CCCCC2)c1-c1ccccc1`: 38.6% (active); `COc1ccc(-c2cn3nc(N4CCCC(C(=O)NCCCOC(C)C)C4)sc3n2)cc1` (stereo not drawn): -3.35%; `Cn1nnnc1SCCNCc1ccc(Cl)c(Cl)c1`: -14.4%.
As to `CC(c1ccccc1)n1c(NCCCn2ccnc2)nc2c1c(=O)[nH]c(=O)n2C` (stereo not drawn), the potentiation is -8.07%.
The figure for `CCOC(=O)N1CCC(NC(=O)CCc2ccccc2)CC1` is -4.2%.
As to `CCc1ccc(NC(=O)CCNS(=O)(=O)c2cccs2)cc1`, the potentiation was 13.5%.
Turning to `CCOc1ccc(C(=O)NCCCN2CCCC2=O)cc1`, the potentiation is 30.7% (active).
Regarding `CCN1CCN(c2ccc(NC(=O)c3cnccn3)cc2)CC1`, the potentiation was -0.266%.
The figure for `CCn1c2ccccc2c2cc(NC(=O)COc3ccc(C)cc3C)ccc21` is -13%; for `COc1cccc(NC(=O)C2c3cc(OC)c(OC)cc3C(=O)N(C)C2c2cccnc2)c1` (stereo not drawn) it is 30.1% (active); for `Cc1ccc(C)c(NC(=O)c2ccc3nccnc3c2)c1` it is 10.6%.
`CC(C)CCC(C)NC(=O)c1ccc2nccnc2c1` (stereo not drawn): the potentiation is 36.8% (active).
On to `Cc1cccc(N2CCN(C(=O)CN(C)S(=O)(=O)c3ccc4c(c3)CCC(=O)N4)CC2)c1C`, for which the potentiation is -3.34%.
The figure for `CCOc1ccc(CNCc2c(C(=O)O)c(C)n(Cc3cccc(OC)c3)c2C)cc1OC` is -3.84%; for `Cc1cccc(OCCCC(=O)Nc2ccc(S(=O)(=O)N3CCCC3)cc2)c1` it is 9.5%.
Turning to `O=C(COc1ccc(Cl)cc1)N1CCN(S(=O)(=O)c2ccc(Cl)cc2)CC1`, the potentiation was -3.15%.
The figure for `CCc1nnc(NC(=O)c2c(O)c3c([nH]c2=O)CCCC3)s1` is 55.5% (active).
Take `CCOC(=O)c1oc2ccc(S(=O)(=O)n3nc(-c4ccccc4OC)cc3N)cc2c1C`: the potentiation was -0.8%.
On to `CCS(=O)(=O)N1CCc2cc(C(=O)N3CCN(c4ccccc4OC)CC3)ccc21`, for which the potentiation was 3.69%.
In the case of `CCOc1ccc(NC(=O)CC2C(=O)N(c3cccc(OC)c3)C(=O)N2C2CCCCC2)cc1` (stereo not drawn), the potentiation is 2.76%.
As for `CCCSc1ncc(Cl)c(C(=O)Nc2c(C(=O)Nc3ccccc3)oc3ccccc23)n1`, the potentiation is 9.52%.
Next, `O=C(CCS(=O)(=O)c1ccccc1)N(Cc1cccnc1)c1nc2c(F)cccc2s1`: -2.05%; `Cc1sc2nc(CC(N)=O)[nH]c(=O)c2c1-c1ccccc1`: 9.95%; `COc1ccccc1-c1cc(C(=O)N2CCCCC2)no1`: -22.4%.
On to `O=C(NCc1cccc(Cl)c1)C1CCC(=O)N(C2CC2)C1` (stereo not drawn), for which the potentiation is -9.09%.
Take `Cc1ccc(NC(=O)c2nc(S(=O)(=O)Cc3cccc(C)c3)ncc2Cl)cc1`: the potentiation is -4.73%.
The figure for `CC(=O)NS(=O)(=O)c1ccc(NC(=S)NC(=O)C(C)(C)C)cc1` is 33.2% (active); for `CCOC(=O)c1ccccc1NC(=O)CCc1c(C)nc2c(c1C)c(=O)n(C)c(=O)n2C` it is -0.581%.
The figure for `CCc1ccc(NC(=O)c2nn(-c3ccc(C)cc3)c(=O)n(C)c2=O)cc1` is 11.1%; for `CCOc1ccc(-n2c(SCC(=O)NCc3ccccc3)nc3n[nH]c(C)c3c2=N)cc1` it is -3.4%; for `CCN(CC)S(=O)(=O)c1ccc2c(c1)N(CC(=O)NCc1ccccc1)C(=O)CS2` it is -1.87%.
Next, `CCc1ccc(NS(=O)(=O)c2ccc3[nH]cc(C(=O)NCCc4cccc(C)c4)c(=O)c3c2)cc1`: -7.11%; `CCOC(=O)Cc1csc(NC(=O)CN(C)S(=O)(=O)c2ccc3c(c2)CCC(=O)N3)n1`: 43% (active).
Regarding `CC1=CC(C)(C)NC(=S)N1c1ccccc1`, the potentiation is -0.583%.
For `CCCCc1nn2c(=O)cc(COC(=O)c3ccccc3NC(=O)C(C)(C)C)nc2s1`, the potentiation is 9.21%.
The figure for `Cc1cccc(NC(=O)C2CCN(S(=O)(=O)c3c(C)noc3/C=C/c3ccco3)CC2)c1` is 2.71%; for `CCCN(CC(=O)Nc1ccccc1OC)C(=O)CCC(=O)c1ccc(F)cc1` it is 30.4% (active); for `COc1ccc(-c2cc(C(=O)N3CCN(c4ccc(F)cc4)CC3)no2)cc1` it is -8.77%.
The figure for `O=C(COC(=O)c1ccc(O)cc1O)NNC(=O)c1cccs1` is -6.83%.
The figure for `COc1ccccc1NC(=O)c1oc2ccccc2c1NC(=O)COc1ccccc1OC` is -6.56%; for `Cc1ccc(C2C=C(c3ccc(Cl)cc3)Nc3nc(NC(=O)CCC(=O)O)nn32)cc1` (stereo not drawn) it is 5.1%.
